Assay results taken from PubChem BioAssay (EPA / NIEHS).
Records with an inconclusive call do not appear. The source made the active and inactive calls. Rule for the calls: active = hit-call score of the fitted dose curve at least 0.9, where 1 is the maximum; inconclusive = response in the unintended direction; inactive = score below 0.9.

Assay: TOX21_PR_BLA_Followup_Agonist_viability: Viability Assessment in the Tox21 HEK293 Progesterone Receptor (PR) Agonism Beta-lactamase Follow-Up Assay (AID 2283935);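 note: signal loss means lower viability so actives are cytotoxic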
How it was run: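 Cells were plated in medium with 2% charcoal-stripped FBS and rested 6 hr. Compounds in DMSO were then added for 16 hr at 37C, followed by the FRET substrate step and CellTiter-Glo luminescence after 30 min.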
With `CC(=O)O[C@@H]1CC2C3CCc4cc(OC(=O)c5ccccc5)ccc4C3CCC2(C)[C@H]1OC(C)=O` (stereo partly drawn) the outcome was “inactive”.
For `CC(=O)OCC(=O)[C@@]1(O)CC[C@H]2[C@@H]3CCC4=CC(=O)CC[C@]4(C)[C@H]3C(=O)C[C@@]21C`, the outcome was “inactive”.
With `C[C@@H]1C[C@H]2[C@@H]3C[C@H](F)C4=CC(=O)C=C[C@]4(C)[C@@]3(F)[C@@H](O)C[C@]2(C)[C@@]1(O)C(=O)CO` the outcome was “inactive”.
With `Clc1ccccc1CN1CCc2sccc2C1` the outcome was “inactive”.
With `CC(=O)OCC(=O)[C@H]1CC[C@H]2[C@@H]3CCC4=CC(=O)CC[C@]4(C)[C@H]3CC[C@]12C` the outcome was “inactive”.
With `CCCC(=O)O[C@]1(C(=O)CO)CC[C@H]2[C@@H]3CCC4=CC(=O)CC[C@]4(C)[C@H]3[C@@H](O)C[C@@]21C` the outcome was “inactive”.
For `C[C@]12CCC(=O)C=C1CC[C@H]1[C@@H]3CC[C@](O)(C(=O)CO)[C@@]3(C)C[C@H](O)[C@@]12F`, the outcome was “inactive”.
For `C[C@@H]1CC(=O)NN=C1c1ccc(NN=C(C#N)C#N)cc1`, the outcome was “inactive”.
With `CCC(=O)Oc1ccc2c(c1)CC[C@@H]1[C@@H]2CC[C@@]2(C)[C@H]1C[C@@H](OC(=O)CC)[C@@H]2OC(=O)CC` the outcome was “inactive”.
With `COC(=O)C1=C(C)NC(C)=C(C(=O)OC(C)C)C1c1cccc2nonc12` (stereo not drawn) the outcome was “inactive”.
In the case of `CC1(C)OC(=O)Nc2ccc(Br)cc21`, the outcome is reported as “inactive”.
With `CCCC(=O)OCOC(=O)C1=C(C)NC(C)=C(C(=O)OC)C1c1cccc(Cl)c1Cl` (stereo not drawn) the outcome was “inactive”.
For `C/C=C1\C(=O)C[C@H]2[C@@H]3CCC4=CC(=O)CC[C@]4(C)[C@H]3CC[C@]12C`, the outcome was “inactive”.
For `C[C@@H]1C[C@H]2[C@@H]3CCC4=CC(=O)C=C[C@]4(C)[C@@]3(F)[C@@H](O)C[C@]2(C)[C@@]1(O)C(=O)COC(=O)c1ccncc1`, the outcome was “inactive”.
For `C/C=C1/C(=O)C[C@H]2[C@@H]3CCC4=CC(=O)CC[C@]4(C)[C@H]3CC[C@]12C`, the outcome was “inactive”.
For `CC(=O)O[C@H]1CC[C@@]2(C)C(=CC[C@@H]3[C@@H]2CC[C@]2(C)C(C(C)=O)=CC[C@@H]32)C1`, the outcome was “inactive”.
In the case of `CCC(=O)O[C@]1(C(=O)COC)[C@@H](C)C[C@H]2[C@@H]3CCC4=CC(=O)C=C[C@]4(C)C3(F)[C@@H](O)C[C@@]21C` (stereo partly drawn), the outcome is reported as “inactive”.
For `CC(C)(C)C(O)/C=C/c1ccc2c(c1)OCO2` (stereo not drawn), the outcome was “inactive”.
In the case of `CC(=O)OCC(=O)[C@@]1(O)[C@H](C)C[C@H]2[C@@H]3CCC4=CC(=O)C=C[C@]4(C)[C@@]3(F)[C@@H](O)C[C@@]21C`, the outcome is reported as “inactive”.
For `CCN(CC)CC(=O)OCC(=O)[C@@]1(O)CC[C@H]2[C@@H]3CCC4=CC(=O)CC[C@]4(C)[C@H]3[C@@H](O)C[C@@]21C`, the outcome was “inactive”.
In the case of `COC(=O)[C@@H]1CC2=CC(=O)CC[C@]2(C)[C@@]23O[C@@H]2C[C@@]2(C)[C@@H](CC[C@@]24CCC(=O)O4)[C@H]13`, the outcome is reported as “inactive”.
With `C[C@]12CCC(=O)C=C1CC[C@@H]1[C@@H]2[C@@H](O)C[C@@]2(C)[C@H]1CC[C@]2(O)C(=O)CO` the outcome was “inactive”.
In the case of `C/C=C(/C(=C/C)c1ccc(OC(C)=O)cc1)c1ccc(OC(C)=O)cc1`, the outcome is reported as “inactive”.

Assay: TOX21_PR_BLA_Followup_Antagonist_viability: Viability Assessment in the Tox21 HEK293 Progesterone Receptor (PR) Antagonism Beta-lactamase Follow-Up Assay (AID 2283936);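 note: cells exposed to compound with R5020 agonist for 16 h; hits lower the luminescence signal meaning cytotoxicity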
How it was run: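 PR-UAS-bla HEK293T cells in medium with 2% charcoal-stripped FBS were treated with compounds plus R5020 for 16 hr at 37C. After the beta-lactamase read, CellTiter-Glo was added to the same wells and luminescence read after 30 min at room temperature.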
In the case of `CC(=O)O[C@@H]1CC2C3CCc4cc(OC(=O)c5ccccc5)ccc4C3CCC2(C)[C@H]1OC(C)=O` (stereo partly drawn), the outcome is reported as “inactive”.
For `CC(=O)OCC(=O)[C@@]1(O)CC[C@H]2[C@@H]3CCC4=CC(=O)CC[C@]4(C)[C@H]3C(=O)C[C@@]21C`, the outcome was “inactive”.
In the case of `C[C@@H]1C[C@H]2[C@@H]3C[C@H](F)C4=CC(=O)C=C[C@]4(C)[C@@]3(F)[C@@H](O)C[C@]2(C)[C@@]1(O)C(=O)CO`, the outcome is reported as “inactive”.
With `Clc1ccccc1CN1CCc2sccc2C1` the outcome was “inactive”.
In the case of `CC(=O)OCC(=O)[C@H]1CC[C@H]2[C@@H]3CCC4=CC(=O)CC[C@]4(C)[C@H]3CC[C@]12C`, the outcome is reported as “inactive”.
With `C[C@]12CCC(=O)C=C1CC[C@H]1[C@@H]3CC[C@](O)(C(=O)CO)[C@@]3(C)C[C@H](O)[C@@]12F` the outcome was “inactive”.
With `C[C@@H]1CC(=O)NN=C1c1ccc(NN=C(C#N)C#N)cc1` the outcome was “inactive”.
In the case of `CCC(=O)Oc1ccc2c(c1)CC[C@@H]1[C@@H]2CC[C@@]2(C)[C@H]1C[C@@H](OC(=O)CC)[C@@H]2OC(=O)CC`, the outcome is reported as “inactive”.
With `COC(=O)C1=C(C)NC(C)=C(C(=O)OC(C)C)C1c1cccc2nonc12` (stereo not drawn) the outcome was “inactive”.
For `CC1(C)OC(=O)Nc2ccc(Br)cc21`, the outcome was “inactive”.
In the case of `CCCC(=O)OCOC(=O)C1=C(C)NC(C)=C(C(=O)OC)C1c1cccc(Cl)c1Cl` (stereo not drawn), the outcome is reported as “inactive”.
For `C[C@@H]1C[C@H]2[C@@H]3CCC4=CC(=O)C=C[C@]4(C)[C@@]3(F)[C@@H](O)C[C@]2(C)[C@@]1(O)C(=O)COC(=O)c1ccncc1`, the outcome was “inactive”.
With `C/C=C1/C(=O)C[C@H]2[C@@H]3CCC4=CC(=O)CC[C@]4(C)[C@H]3CC[C@]12C` the outcome was “inactive”.
For `CC(=O)O[C@H]1CC[C@@]2(C)C(=CC[C@@H]3[C@@H]2CC[C@]2(C)C(C(C)=O)=CC[C@@H]32)C1`, the outcome was “inactive”.
With `CCC(=O)O[C@]1(C(=O)COC)[C@@H](C)C[C@H]2[C@@H]3CCC4=CC(=O)C=C[C@]4(C)C3(F)[C@@H](O)C[C@@]21C` (stereo partly drawn) the outcome was “inactive”.
With `CC(C)(C)C(O)/C=C/c1ccc2c(c1)OCO2` (stereo not drawn) the outcome was “inactive”.
For `CC(=O)OCC(=O)[C@@]1(O)[C@H](C)C[C@H]2[C@@H]3CCC4=CC(=O)C=C[C@]4(C)[C@@]3(F)[C@@H](O)C[C@@]21C`, the outcome was “inactive”.
With `CCN(CC)CC(=O)OCC(=O)[C@@]1(O)CC[C@H]2[C@@H]3CCC4=CC(=O)CC[C@]4(C)[C@H]3[C@@H](O)C[C@@]21C` the outcome was “inactive”.
In the case of `COC(=O)[C@@H]1CC2=CC(=O)CC[C@]2(C)[C@@]23O[C@@H]2C[C@@]2(C)[C@@H](CC[C@@]24CCC(=O)O4)[C@H]13`, the outcome is reported as “inactive”.
In the case of `C/C=C(/C(=C/C)c1ccc(OC(C)=O)cc1)c1ccc(OC(C)=O)cc1`, the outcome is reported as “inactive”.
